# From the supplement of paper PMC12494721
# Structures can show the parent of a compound that is named as a salt.
# What was measured:
# Details in all cases: 20 µM; incubation time: 27 h, anaerobic, 37 °C;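 for the amine columns active = adjusted P below 0.05 in both replicates with a change the same way and a mean fold change under 0.8 or over 1.25; inactive = the rest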
# [1] = system: Clostridium sporogenes DSM 1664; assay: growth (OD595) fold change vs plate DMSO controls (fold change (ratio)); higher = more growth
# In short: (§1)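 To obtain OD, 595 nm absorbance readings were blank-subtracted, corrected for compound background using 20 µM compound solutions in water, and multiplied by a calibration factor of 5. They came from 96-well mGAM cultures grown anaerobically for 27 h at 37 °C and shaken before reading. Growth is the fold change relative to the median of plate DMSO controls. Two biological replicates were averaged, and fold changes above 1.5 were set to NA.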
# Escherichia coli IAI1 [2] = assay: as above
# In short: as §1
# [3] = system: Klebsiella aerogenes DSM 30053; assay: as above
# In short: as §1
# [4] = system: Ruminococcus gnavus DSM 108212; assay: as above
# In short: as §1
# [5] = system: Klebsiella aerogenes DSM 30053; assay: fold change of Histamine concentration vs plate DMSO controls (fold change (ratio)); higher = more amine produced, active = hit call of the paper (significant change in both replicates, either direction)
# In short: (§2)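 Using LC–triple-quadrupole MS with dynamic MRM, amines were quantified against external calibration curves and corrected for drift within each batch. Samples were whole anaerobic mGAM cultures of four gut strains, grown 27 h at 37 °C from OD 0.1 before 1:1 dilution, extracted with cold acetonitrile/methanol containing 0.1% formic acid and centrifuged. Compounds were present at 20 µM final (sweeteners at 50 µM final). The numbers are fold changes versus plate DMSO controls, each the mean of 2 biological replicates.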
# [6] = system: Clostridium sporogenes DSM 1664; assay: fold change of Tryptamine concentration vs plate DMSO controls (fold change (ratio)); higher = more amine produced, active = hit call of the paper (significant change in both replicates, either direction)
# In short: as §2
# [7] = system: Ruminococcus gnavus DSM 108212; assay: as above
# In short: as §2
# Escherichia coli IAI1 [8] = assay: fold change of Putrescine concentration vs plate DMSO controls (fold change (ratio)); higher = more amine produced, active = hit call of the paper (significant change in both replicates, either direction)
# In short: as §2
# [9] = system: Klebsiella aerogenes DSM 30053; assay: as above
# In short: as §2
# Escherichia coli IAI1 [10] = assay: fold change of Cadaverine concentration vs plate DMSO controls (fold change (ratio)); higher = more amine produced, active = hit call of the paper (significant change in both replicates, either direction)
# In short: as §2
# [11] = system: Klebsiella aerogenes DSM 30053; assay: as above
# In short: as §2
# [12] = system: Ruminococcus gnavus DSM 108212; assay: fold change of 2-Phenylethylamine concentration vs plate DMSO controls (fold change (ratio)); higher = more amine produced, active = hit call of the paper (significant change in both replicates, either direction)
# In short: as §2
smiles,measurement,setting,value
CNC(=O)Oc1ccc2c(c1)[C@]1(C)CCN(C)[C@@H]1N2C [Eserine hemisulfate salt],growth,[1],1.02
same,growth,Escherichia coli IAI1 [2],1.06
same,growth,[3],0.988
same,growth,[4],1.05
same,fold change of Histamine concentration,[5],1.04 (inactive)
same,fold change of Tryptamine concentration,[6],1.02 (inactive)
same,fold change of Tryptamine concentration,[7],1.03 (inactive)
same,fold change of Putrescine concentration,Escherichia coli IAI1 [8],1.06 (inactive)
same,fold change of Putrescine concentration,[9],0.996 (inactive)
same,fold change of Cadaverine concentration,Escherichia coli IAI1 [10],0.999 (inactive)
same,fold change of Cadaverine concentration,[11],0.975 (inactive)
same,fold change of 2-Phenylethylamine concentration,[12],1.05 (inactive)
CCN(CC)CCOC(=O)C(O)(c1ccccc1)c1ccccc1 [Benactyzine hydrochloride],growth,[1],1.07
same,growth,Escherichia coli IAI1 [2],1.01
same,growth,[3],1.01
same,growth,[4],0.944
same,fold change of Histamine concentration,[5],0.998 (inactive)
same,fold change of Tryptamine concentration,[6],0.997 (inactive)
same,fold change of Tryptamine concentration,[7],1.06 (inactive)
same,fold change of Putrescine concentration,Escherichia coli IAI1 [8],1.02 (inactive)
same,fold change of Putrescine concentration,[9],0.992 (inactive)
same,fold change of Cadaverine concentration,Escherichia coli IAI1 [10],0.986 (inactive)
same,fold change of Cadaverine concentration,[11],0.999 (inactive)
same,fold change of 2-Phenylethylamine concentration,[12],1.07 (inactive)
C=CC[C@]1(O)CC[C@H]2[C@@H]3CCC4=CC(=O)CCC4=C3C=C[C@@]21C [Altrenogest],growth,[1],0.998
same,growth,Escherichia coli IAI1 [2],0.987
same,growth,[3],1.05
same,growth,[4],0.827
same,fold change of Histamine concentration,[5],0.926 (inactive)
same,fold change of Tryptamine concentration,[6],1.02 (inactive)
same,fold change of Tryptamine concentration,[7],1 (inactive)
same,fold change of Putrescine concentration,Escherichia coli IAI1 [8],1.09 (inactive)
same,fold change of Putrescine concentration,[9],1.01 (inactive)
same,fold change of Cadaverine concentration,Escherichia coli IAI1 [10],1.42 (inactive)
same,fold change of Cadaverine concentration,[11],1.01 (inactive)
same,fold change of 2-Phenylethylamine concentration,[12],0.978 (inactive)
CC[N+]1(C)CCCC(OC(=O)C(O)(c2ccccc2)c2ccccc2)C1 (configuration not stated) [Pipenzolate bromide],growth,[1],0.938
same,growth,Escherichia coli IAI1 [2],0.997
same,growth,[3],0.994
same,growth,[4],1.05
same,fold change of Histamine concentration,[5],0.982 (inactive)
same,fold change of Tryptamine concentration,[6],0.957 (inactive)
same,fold change of Tryptamine concentration,[7],0.956 (inactive)
same,fold change of Putrescine concentration,Escherichia coli IAI1 [8],1.06 (inactive)
same,fold change of Putrescine concentration,[9],1 (inactive)
same,fold change of Cadaverine concentration,Escherichia coli IAI1 [10],0.988 (inactive)
same,fold change of Cadaverine concentration,[11],1.01 (inactive)
same,fold change of 2-Phenylethylamine concentration,[12],0.926 (inactive)
O=c1c2ccccc2[se]n1-c1ccccc1 [Ebselen],growth,[1],1.02
same,growth,Escherichia coli IAI1 [2],1.12
same,growth,[3],1.14
same,growth,[4],1.14
same,fold change of Histamine concentration,[5],0.916 (inactive)
same,fold change of Tryptamine concentration,[6],0.823 (inactive)
same,fold change of Tryptamine concentration,[7],0.801 (inactive)
same,fold change of Putrescine concentration,Escherichia coli IAI1 [8],1.02 (inactive)
same,fold change of Putrescine concentration,[9],0.959 (inactive)
same,fold change of Cadaverine concentration,Escherichia coli IAI1 [10],0.953 (inactive)
same,fold change of Cadaverine concentration,[11],0.984 (inactive)
same,fold change of 2-Phenylethylamine concentration,[12],0.851 (inactive)
CC(C)(C)NCC(O)c1cc(Cl)c(N)c(Cl)c1 (configuration not stated) [Clenbuterol hydrochloride],growth,[1],1.03
same,growth,Escherichia coli IAI1 [2],1.02
same,growth,[3],1.01
same,growth,[4],1.13
same,fold change of Histamine concentration,[5],0.983 (inactive)
same,fold change of Tryptamine concentration,[6],0.986 (inactive)
same,fold change of Tryptamine concentration,[7],1.02 (inactive)
same,fold change of Putrescine concentration,Escherichia coli IAI1 [8],0.991 (inactive)
same,fold change of Putrescine concentration,[9],0.983 (inactive)
same,fold change of Cadaverine concentration,Escherichia coli IAI1 [10],0.987 (inactive)
same,fold change of Cadaverine concentration,[11],1 (inactive)
same,fold change of 2-Phenylethylamine concentration,[12],1.02 (inactive)
